Laboratory results as given in publication PMC4336329 (PLoS ONE, 2015).
The whole screen tested about 310,000 compounds, of which about 14,000 (4.5%) showed an effect of 50% or more. The effect is printed as a negative number. Only a selection was taken, and strong results are over-represented in it overall.

Each compound was assayed against human ether-à-go-go-related gene (hERG) potassium channel (human, UniProt Q12809) (assay: primary screen, population patch clamp on CHO cells stably expressing hERG; higher = less effect of the substance).
Sequence of human ether-à-go-go-related gene (hERG) potassium channel (Q12809 whole entry, looked up): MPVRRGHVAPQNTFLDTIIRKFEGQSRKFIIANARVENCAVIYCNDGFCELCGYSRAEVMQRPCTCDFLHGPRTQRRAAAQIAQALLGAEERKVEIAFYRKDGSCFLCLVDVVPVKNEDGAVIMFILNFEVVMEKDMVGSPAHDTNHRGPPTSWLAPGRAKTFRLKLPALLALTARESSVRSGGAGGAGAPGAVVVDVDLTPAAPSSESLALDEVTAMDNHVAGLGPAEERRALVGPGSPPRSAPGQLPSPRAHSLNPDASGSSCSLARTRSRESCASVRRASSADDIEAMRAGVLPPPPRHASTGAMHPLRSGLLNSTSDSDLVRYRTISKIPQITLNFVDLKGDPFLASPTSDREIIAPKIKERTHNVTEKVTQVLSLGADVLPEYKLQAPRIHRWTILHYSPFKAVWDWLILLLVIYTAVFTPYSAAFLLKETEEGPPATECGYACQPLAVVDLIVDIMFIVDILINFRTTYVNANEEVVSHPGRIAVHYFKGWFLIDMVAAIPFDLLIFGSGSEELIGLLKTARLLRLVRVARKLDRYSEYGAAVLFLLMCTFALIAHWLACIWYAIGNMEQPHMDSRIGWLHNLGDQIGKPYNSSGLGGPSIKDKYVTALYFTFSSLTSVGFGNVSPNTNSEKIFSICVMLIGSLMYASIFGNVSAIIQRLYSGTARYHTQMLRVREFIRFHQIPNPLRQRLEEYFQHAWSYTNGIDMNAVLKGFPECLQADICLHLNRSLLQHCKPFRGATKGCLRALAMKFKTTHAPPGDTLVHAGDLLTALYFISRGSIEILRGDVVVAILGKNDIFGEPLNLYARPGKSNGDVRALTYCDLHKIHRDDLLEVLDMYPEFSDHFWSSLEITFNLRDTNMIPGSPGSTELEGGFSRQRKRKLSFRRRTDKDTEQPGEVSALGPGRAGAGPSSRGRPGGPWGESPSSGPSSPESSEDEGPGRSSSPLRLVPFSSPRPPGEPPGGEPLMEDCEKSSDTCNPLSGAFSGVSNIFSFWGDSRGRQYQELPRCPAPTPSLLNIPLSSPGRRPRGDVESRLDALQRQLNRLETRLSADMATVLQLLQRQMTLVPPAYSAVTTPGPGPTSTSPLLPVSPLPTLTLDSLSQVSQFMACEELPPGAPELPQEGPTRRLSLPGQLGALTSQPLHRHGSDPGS
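Note: peak tail current of the secondary pulse compared with the same well before compound.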

Structure (SMILES) | hERG current change (%, negative = inhibition) at 10uM
Cc1ccc(C2N(c3nccs3)C(=O)C3CCCN32)cc1 (stereo not drawn) | -4.54%
O=C(Nc1nnc(-c2ccc(Cl)cc2)o1)Nc1ccccc1F | 1.31%
CCN(C(=O)COC(=O)c1cc([N+](=O)[O-])ccc1N1CCOCC1)c1ccccc1 | -34.3%
CCC1(OC(=O)c2ccccc2)CC(C)N(C)CC1C.Cl (stereo not drawn) | -7.85%
CCN(CC)Cc1cc(C(=O)O)c(C)o1 | 19.4%
O=C(CC1N=C2c3ccccc3N=C(SCc3ccccc3Cl)N2C1=O)NCc1ccco1 (stereo not drawn) | -47%
O=C(Nc1cc(S(=O)(=O)N2CCOCC2)ccc1OCC(F)(F)F)C1=COCCO1 | -42.8%
CCN(CCCNC(=O)c1[nH]c(C)c(C(C)=O)c1C)c1cccc(C)c1 | -18.2%
CC(=O)c1c(C)[nH]c(C(=O)CSc2nnc(-c3ccco3)n2Cc2ccccc2)c1C | -61.5%
COc1ccc(NC(=O)c2cc([N+](=O)[O-])ccc2O)cc1 | -57.6%
CN(C)Cc1nc2ccccc2c(=O)n1CC(=O)Nc1cccc(S(=O)(=O)N2CCOCC2)c1 | -14.4%
c1ccc(Cn2c3ccccc3c3nnc(SCCN4CCCCC4)nc32)cc1 | -67.7%
CCc1cccc2c1Sc1ccccc1CC2N1CCNCC1.CS(=O)(=O)O (stereo not drawn) | -31.1%
O=C(c1cc([N+](=O)[O-])ccc1N1CCN(S(=O)(=O)c2ccc(Cl)c(Cl)c2)CC1)N1CCOCC1 | -52.4%
O=C1c2ccccc2NC2(CCCC2)N1N=C1CCCC1 | -12.2%
O=C(N/N=C/c1ccncc1)c1ccc(COc2cccc3cccnc23)cc1 | -45.6%
CN1CCN(Cc2nnc(-c3ccccc3)o2)CC1 | 22.7%
CC[C@@H](CCC=C(C)C)C(=O)N(Cc1ccccc1)c1ccccc1 | 3.94%
COc1cc(C)c(CN2CCC(Cc3ccccc3)CC2)cc1C | -45.3%
CC(OC(=O)c1cccc(-n2cnnn2)c1)C(=O)Nc1cccc(Cl)c1 (stereo not drawn) | -2.88%
CC(=O)N1CCN(c2ccc([N+](=O)[O-])cc2C#N)CC1 | -88%
CCOC(=O)C1CCCN(C(=S)Nc2ccc(OC)cc2)C1 (stereo not drawn) | 5.25%
CS(=O)(=O)c1ccc(Cl)c(NC(=O)c2cccc(N3C(=O)CCC3=O)c2)c1 | 0.801%
COc1ccccc1NC(=O)N1CCC(c2nc3ccccc3o2)CC1 | -6.16%
CCN(CC)C(=O)C1CCCN(C/C=C/c2ccccc2)C1 (stereo not drawn) | -40.8%
CCCCn1c(SCC(=O)Nc2nnc(C)s2)nc2c1c(=O)n(C)c(=O)n2C | -12.4%
OCC1(Cc2ccc(Cl)cc2)CCN(Cc2ccc(F)c(F)c2)CC1 | -68.6%
